Laboratory results: PubChem BioAssay (NCATS)
Inconclusive results are not listed. The source made the active and inactive calls. Unless noted, the call rests on the fitted dose curve; in most records, active means well fitted curve in the direction sought with a large enough effect; inconclusive means small, poorly fitted or top-dose-only effect, or another doubt; inactive means no such curve, though single readings can be large; an effect the other way counts as inactive or inconclusive.

Assays:
[1] = Validation screen for small molecules that induce genotoxicity in human embryonic kidney (HEK293T) cells expressing luciferase-tagged ELG1 (AID 493106); further: 0% is about no effect
Procedure, shortened: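 qHTS format; 2,000 HEK293T ELG1-luc cells/well; 23 nL compound via pin tool; 16 hr, 37 °C/5% CO2; ONE-Glo, 30 min RT; luminescence read.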

[2] = molecular target: ATPase family AAA domain-containing protein 5 (Homo sapiens) (UniProt Q96QE3); test: Validation screen for small molecules that inhibit ELG1-dependent DNA repair in human embryonic kidney (HEK293T) cells expressing luciferase-tagged ELG1 (AID 493107);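 further: cells co-treated with the DNA-damaging agent 5-fluorouridine alongside compound; series mostly up to about 46 µM; on the % scale 0 is the no-effect control and ±100 the full control effect; inhibitors lower the ELG1-luciferase luminescence signal; nearly all actives have a fitted effect of over 70% in size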
Chain of ATPase family AAA domain-containing protein 5 (Homo sapiens) (Q96QE3 whole entry, looked up, the tested form may be a part): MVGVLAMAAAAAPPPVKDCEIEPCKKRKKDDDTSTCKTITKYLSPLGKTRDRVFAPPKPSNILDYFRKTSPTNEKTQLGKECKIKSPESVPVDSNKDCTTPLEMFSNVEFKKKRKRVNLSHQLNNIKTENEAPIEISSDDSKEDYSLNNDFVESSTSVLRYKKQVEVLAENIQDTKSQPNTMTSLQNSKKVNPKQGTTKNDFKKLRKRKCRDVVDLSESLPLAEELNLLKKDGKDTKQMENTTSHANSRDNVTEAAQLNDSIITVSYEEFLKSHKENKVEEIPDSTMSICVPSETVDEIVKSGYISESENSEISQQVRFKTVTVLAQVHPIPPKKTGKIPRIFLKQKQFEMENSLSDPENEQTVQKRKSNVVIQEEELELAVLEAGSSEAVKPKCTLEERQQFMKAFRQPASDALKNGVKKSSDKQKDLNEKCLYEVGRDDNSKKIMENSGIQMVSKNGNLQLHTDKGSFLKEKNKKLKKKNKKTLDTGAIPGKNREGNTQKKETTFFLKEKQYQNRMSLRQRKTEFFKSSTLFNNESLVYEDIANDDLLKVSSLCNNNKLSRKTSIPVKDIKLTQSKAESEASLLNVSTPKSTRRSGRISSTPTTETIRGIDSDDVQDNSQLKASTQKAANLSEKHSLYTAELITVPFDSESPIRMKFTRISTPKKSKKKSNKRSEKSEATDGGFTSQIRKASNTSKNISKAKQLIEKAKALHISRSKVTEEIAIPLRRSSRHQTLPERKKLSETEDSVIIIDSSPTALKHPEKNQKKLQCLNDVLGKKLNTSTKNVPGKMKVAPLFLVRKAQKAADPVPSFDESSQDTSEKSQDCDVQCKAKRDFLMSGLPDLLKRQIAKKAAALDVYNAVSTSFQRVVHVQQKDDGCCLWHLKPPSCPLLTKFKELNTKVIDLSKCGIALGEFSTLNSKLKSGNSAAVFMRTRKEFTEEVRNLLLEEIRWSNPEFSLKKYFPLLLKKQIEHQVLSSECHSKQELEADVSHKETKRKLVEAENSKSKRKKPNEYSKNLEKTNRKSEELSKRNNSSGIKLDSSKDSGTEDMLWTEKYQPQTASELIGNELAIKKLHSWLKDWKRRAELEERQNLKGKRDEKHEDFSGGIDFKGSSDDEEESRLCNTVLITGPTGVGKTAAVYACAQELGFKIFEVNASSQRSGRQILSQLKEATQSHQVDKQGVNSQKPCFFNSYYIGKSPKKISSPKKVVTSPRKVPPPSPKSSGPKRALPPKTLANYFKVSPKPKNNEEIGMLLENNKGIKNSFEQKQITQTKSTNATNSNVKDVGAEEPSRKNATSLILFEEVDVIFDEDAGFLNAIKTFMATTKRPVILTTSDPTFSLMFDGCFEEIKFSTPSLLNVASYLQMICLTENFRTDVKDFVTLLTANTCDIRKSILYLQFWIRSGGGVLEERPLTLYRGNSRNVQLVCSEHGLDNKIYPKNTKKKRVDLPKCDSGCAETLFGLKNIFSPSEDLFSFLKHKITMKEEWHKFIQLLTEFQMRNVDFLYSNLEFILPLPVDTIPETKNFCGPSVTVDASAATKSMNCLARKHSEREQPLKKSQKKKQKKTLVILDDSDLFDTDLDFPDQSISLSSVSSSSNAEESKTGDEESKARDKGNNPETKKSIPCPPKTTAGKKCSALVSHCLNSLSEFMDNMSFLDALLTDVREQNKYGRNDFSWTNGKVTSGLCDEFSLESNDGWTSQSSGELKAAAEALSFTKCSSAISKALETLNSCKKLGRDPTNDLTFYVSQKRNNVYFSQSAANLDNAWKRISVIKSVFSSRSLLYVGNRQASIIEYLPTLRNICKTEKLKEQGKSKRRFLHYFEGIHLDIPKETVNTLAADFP
Procedure, shortened: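 ELG1-luciferase HEK293T reporter; 5-fluorouridine + compound/DMSO, 16 hr, 37 °C, 5% CO2; ONE-Glo 30 min RT; luminescence read, qHTS format.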

[3] = molecular target: Thyrotropin-releasing hormone receptor (Homo sapiens) (UniProt P34981); test: qHTS for Small Molecule Agonists and Allosteric Enhancers of Human TRH Receptor: Validation Screen for Agonists (AID 493127;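 active means calcium activation more than 3 SD above the typical response in the agonist read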;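 further: intracellular calcium rise by fluo-8 fluorescence before TRH EC20 addition; 0% is about no effect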); conditions: TRH receptor agonist cell assay; at 2 µM; stronger effect = higher value
Chain of Thyrotropin-releasing hormone receptor (Homo sapiens) (P34981 whole entry, looked up): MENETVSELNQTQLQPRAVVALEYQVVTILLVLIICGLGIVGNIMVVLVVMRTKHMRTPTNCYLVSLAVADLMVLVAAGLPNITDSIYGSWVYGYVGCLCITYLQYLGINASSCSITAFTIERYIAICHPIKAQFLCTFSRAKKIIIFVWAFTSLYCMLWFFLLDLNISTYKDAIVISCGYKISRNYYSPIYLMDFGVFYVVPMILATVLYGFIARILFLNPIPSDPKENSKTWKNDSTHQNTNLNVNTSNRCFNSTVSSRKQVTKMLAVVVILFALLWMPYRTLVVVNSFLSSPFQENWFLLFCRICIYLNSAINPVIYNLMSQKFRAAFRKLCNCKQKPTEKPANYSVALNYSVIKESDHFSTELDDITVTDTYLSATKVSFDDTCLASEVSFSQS
Procedure, shortened: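 Read-out: intracellular calcium release measured kinetically by FDSS (fluo-8, ex 480/em 530 nm), 1 reading/s after a 10-cycle baseline. TRHR cells, 2000/well, cultured 18 h at 33.5C, dye-loaded at room temp. Compound-evoked positive calcium signal flags agonists.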

[4] = Nrf2 qHTS screen for inhibitors: Validation (AID 493153; active means well fitted inhibition curve with a large enough effect in the main read-out, with a control signal flat, not every such curve was filed as active); conditions: Potency: luciferase luminescence; viability change: measured here: cytotoxicity max response
Procedure, shortened: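 Concentration-response test in A549 ARE_Fluc reporter cells (5% FBS OPTI-MEM), compound exposure 18-24 h at 37°C, 5% CO2. Cell viability measured first by CellTiter-Fluor fluorescence; ARE-driven luciferase luminescence then measured as Nrf2 activity.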

[5] = qHTS for Inhibitors of Cell Surface uPA Generation: Validation Assay (AID 493164);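 further: RAW 264.7 macrophage cells exposed to compound for 18 h; 0% is about no effect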
Procedure, shortened: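 Compounds are titrated over seven points (2.45 nM–38.3 uM final) onto pre-plated RAW 264.7 cells and incubated for 18 h. Retained intracellular ATP, measured with ATP-Lite, indicates blocked lethal factor entry.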

[6] = molecular target: Galactokinase (Homo sapiens) (UniProt P51570); test: qHTS Validation Assay for Inhibitors of Human Galactokinase (GALK) (AID 493189); further: 0% is about no effect
Chain of Galactokinase (Homo sapiens) (P51570 whole entry, looked up): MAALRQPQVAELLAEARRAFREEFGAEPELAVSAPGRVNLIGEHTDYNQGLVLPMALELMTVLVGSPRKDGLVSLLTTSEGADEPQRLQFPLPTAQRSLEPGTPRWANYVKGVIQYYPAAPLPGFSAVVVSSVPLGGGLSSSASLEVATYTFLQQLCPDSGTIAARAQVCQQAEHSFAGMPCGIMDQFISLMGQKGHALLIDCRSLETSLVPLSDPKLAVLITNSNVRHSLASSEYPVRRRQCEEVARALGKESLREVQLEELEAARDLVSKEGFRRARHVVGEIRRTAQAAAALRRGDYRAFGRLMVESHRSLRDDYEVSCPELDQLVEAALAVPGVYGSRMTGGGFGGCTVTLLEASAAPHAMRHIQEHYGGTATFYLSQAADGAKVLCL
Procedure, shortened: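 Enzyme activity is inferred from ATP consumption: human GALK phosphorylates galactose (100 uM) using 35 uM ATP for 1 h at room temperature, and luciferase-based Kinase-Glo Plus reports unconsumed ATP.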

[7] = Validation screen for small molecules that induce DNA re-replication in SW480 colon adenocarcinoma cells (AID 504364); further: 0% is about no effect
Procedure, shortened: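 Read-out: total Hoechst intensity of nuclei by fluorescence scanning imager; hits raise the fraction of nuclei with elevated DNA content. Cells received compound for 48 hr at 37 C before a 40 min stain.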

[8] = molecular target: Peptidyl-prolyl cis-trans isomerase NIMA-interacting 1 (Homo sapiens) (UniProt Q13526); test: qHTS Validation Assay to Find Inhibitors of Pin1 (AID 504536; active means well fitted inhibition curve with a large enough effect in the polarisation, with a control signal flat, not every such curve was filed as active; the % refers to the polarisation; further: potency means the concentration at half of the fitted maximal effect)
Chain of Peptidyl-prolyl cis-trans isomerase NIMA-interacting 1 (Homo sapiens) (Q13526 whole entry, looked up): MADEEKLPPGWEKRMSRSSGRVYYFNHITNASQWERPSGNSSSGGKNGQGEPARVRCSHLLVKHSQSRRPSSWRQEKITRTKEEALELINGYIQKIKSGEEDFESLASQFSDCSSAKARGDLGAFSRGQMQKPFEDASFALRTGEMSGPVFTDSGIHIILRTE
Procedure, shortened: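 Fluorescence polarization competition: compounds (titration) displace HiFluor-488-labeled Pin1-1b peptide from Pin1 (0.3 uM final) in pH 7.5 HEPES buffer with DTT, 10 min at room temperature; %Activity normalized to no-enzyme wells, curves fitted.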

[9] = molecular target: Phosphoglycerate kinase, glycosomal (Trypanosoma brucei brucei) (UniProt P07378); test: qHTS Validation Assay to Find Inhibitors of Phosphoglycerate Kinase (AID 504547); further: potency means the concentration at half of the fitted maximal effect
Chain of Phosphoglycerate kinase, glycosomal (Trypanosoma brucei brucei) (P07378 whole entry, looked up): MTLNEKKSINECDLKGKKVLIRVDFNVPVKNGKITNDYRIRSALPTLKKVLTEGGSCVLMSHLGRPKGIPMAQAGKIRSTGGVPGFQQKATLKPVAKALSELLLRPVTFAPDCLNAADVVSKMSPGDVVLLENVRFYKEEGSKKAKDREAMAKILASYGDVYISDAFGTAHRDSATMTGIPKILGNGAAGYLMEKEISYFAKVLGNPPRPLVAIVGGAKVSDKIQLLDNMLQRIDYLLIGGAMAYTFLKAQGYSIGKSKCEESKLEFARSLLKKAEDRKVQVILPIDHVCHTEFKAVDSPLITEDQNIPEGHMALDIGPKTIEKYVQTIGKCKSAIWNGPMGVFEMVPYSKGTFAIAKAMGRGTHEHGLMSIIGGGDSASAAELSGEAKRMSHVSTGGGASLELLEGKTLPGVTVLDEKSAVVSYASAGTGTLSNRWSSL
Procedure, shortened: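 Luminescence end-point (Kinase-Glo Plus, 10 min) after a 60 min room-temperature coupled reaction. GAPDH at 100nM final supplies 1,3-BPG to PGK. Buffer: 100mM TEA pH 7.6, 5mM MgCl2, 0.01% Tween-20. Wells lacking PGK served as controls.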

[10] = molecular target: phosphoglycerate mutase (Leishmania major) (UniProt Q4Q090); test: qHTS Validation Assay to Find Inhibitors of Phosphoglycerate Mutase (AID 504548); conditions: Potency: inhibition qHTS;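 further: end-point luminescence from Kinase-GloPlus after the PGAM reaction; series mostly up to about 58 µM; on the % scale 0 is the no-effect control and ±100 the full control effect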
Chain of phosphoglycerate mutase (Leishmania major) (Q4Q090 1-553): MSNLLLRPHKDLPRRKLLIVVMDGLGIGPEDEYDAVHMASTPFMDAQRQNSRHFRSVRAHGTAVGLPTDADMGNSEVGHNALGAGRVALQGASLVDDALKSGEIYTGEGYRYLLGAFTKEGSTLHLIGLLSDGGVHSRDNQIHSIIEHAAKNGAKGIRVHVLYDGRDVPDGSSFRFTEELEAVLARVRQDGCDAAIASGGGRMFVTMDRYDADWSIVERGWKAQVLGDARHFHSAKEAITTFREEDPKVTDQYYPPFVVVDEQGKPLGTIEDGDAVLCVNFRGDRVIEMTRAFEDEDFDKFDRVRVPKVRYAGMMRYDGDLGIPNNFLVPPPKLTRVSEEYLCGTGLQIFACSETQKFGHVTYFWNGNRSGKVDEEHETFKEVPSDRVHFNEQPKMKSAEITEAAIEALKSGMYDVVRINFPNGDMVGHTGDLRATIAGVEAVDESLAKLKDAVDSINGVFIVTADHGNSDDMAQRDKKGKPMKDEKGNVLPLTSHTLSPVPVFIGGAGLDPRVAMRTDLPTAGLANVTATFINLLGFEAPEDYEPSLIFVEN
Procedure, shortened: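 L. major PGAM (1.25nM final) was added to substrate buffer and pinned compound, incubated 45 minutes at room temperature, then Kinase-GloPlus added; luminescence read after 10 minutes. Buffer: 100 mM TEA pH 7.6, 5 mM MgCl2, 0.01% Tween-20.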

[11] = qHTS for Inhibitors of ATXN expression: Validation of Cytotoxic Assay (AID 588349); further: on the % scale 0 is the no-effect control and ±100 the full control effect
Procedure, shortened: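 Cytotoxicity counter-screen: HEK293 cells exposed to compound titrations, 72 hr, 37 degrees C. Read-out is intracellular ATP (CellTiter Glo luminescence) as a viability measure.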

[12] = qHTS for Inhibitors of ATXN expression: Validation (AID 588378); further: series mostly up to about 57 µM; on the % scale 0 is the no-effect control and ±100 the full control effect; nearly all actives have a fitted effect of over 75% in size
Procedure, shortened: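 After a 2 h attachment and 24 h compound incubation, HEK293-ATXN2-FFLuc wells are read for fluorescence at 405 nm excitation/525 nm emission as a viability measure, then for Bright-Glo luminescence reflecting ATXN2 expression.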

[13] = molecular target: Ubiquitin carboxyl-terminal hydrolase 1 (Homo sapiens) (UniProt O94782); test: Inhibitors of USP1/UAF1: Pilot qHTS (AID 504865); further: nearly all actives have a fitted effect of over 35% in size; further: potency means the concentration at half of the fitted maximal effect
Chain of Ubiquitin carboxyl-terminal hydrolase 1 (Homo sapiens) (O94782 whole entry, looked up): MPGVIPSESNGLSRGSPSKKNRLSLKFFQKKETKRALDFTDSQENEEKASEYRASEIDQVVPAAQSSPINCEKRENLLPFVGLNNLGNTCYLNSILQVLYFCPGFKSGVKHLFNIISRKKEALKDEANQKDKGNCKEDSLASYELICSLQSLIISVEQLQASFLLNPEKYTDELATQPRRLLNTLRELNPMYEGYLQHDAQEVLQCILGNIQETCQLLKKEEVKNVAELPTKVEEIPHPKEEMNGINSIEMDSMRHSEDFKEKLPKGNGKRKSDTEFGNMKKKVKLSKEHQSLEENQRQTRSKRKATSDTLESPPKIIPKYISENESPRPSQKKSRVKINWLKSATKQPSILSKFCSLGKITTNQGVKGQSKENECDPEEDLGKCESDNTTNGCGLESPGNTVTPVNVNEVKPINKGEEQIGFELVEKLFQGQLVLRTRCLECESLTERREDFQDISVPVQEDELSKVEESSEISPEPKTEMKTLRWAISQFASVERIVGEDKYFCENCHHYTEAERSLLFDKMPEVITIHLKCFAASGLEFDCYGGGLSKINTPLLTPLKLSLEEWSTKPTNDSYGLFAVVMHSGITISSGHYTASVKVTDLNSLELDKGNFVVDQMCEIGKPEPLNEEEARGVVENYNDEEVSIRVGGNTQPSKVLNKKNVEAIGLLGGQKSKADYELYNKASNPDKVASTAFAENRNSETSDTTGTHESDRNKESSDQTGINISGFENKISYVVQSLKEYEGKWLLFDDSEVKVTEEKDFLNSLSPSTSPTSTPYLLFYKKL
Procedure, shortened: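 Enzyme-free wells gave the negative control, while test wells held 1nM USP1/UAF1 preincubated with compound for 15 min at room temperature. Ub-Rho at 150nM final started the reaction, and fluorescence at 480/540 nm was recorded kinetically.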

[14] = molecular target: DNA dC->dU-editing enzyme APOBEC-3G (Homo sapiens) (UniProt Q9HC16); test: qHTS for inhibitors of Vif-A3G interactions: Validation (AID 588379); further: 0% is about no effect
Chain of DNA dC->dU-editing enzyme APOBEC-3G (Homo sapiens) (Q9HC16 whole entry, looked up): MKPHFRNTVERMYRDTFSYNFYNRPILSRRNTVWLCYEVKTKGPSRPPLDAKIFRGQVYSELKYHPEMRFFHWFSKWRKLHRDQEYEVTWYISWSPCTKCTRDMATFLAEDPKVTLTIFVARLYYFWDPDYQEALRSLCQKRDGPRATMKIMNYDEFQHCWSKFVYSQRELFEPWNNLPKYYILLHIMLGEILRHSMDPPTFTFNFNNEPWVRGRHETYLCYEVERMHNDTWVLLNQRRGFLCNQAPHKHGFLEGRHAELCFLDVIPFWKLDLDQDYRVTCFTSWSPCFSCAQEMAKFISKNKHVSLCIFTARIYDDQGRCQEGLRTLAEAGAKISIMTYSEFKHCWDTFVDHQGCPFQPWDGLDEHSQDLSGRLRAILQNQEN
Procedure, shortened: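 Yellow fluorescence (Ex 488, Em 500-530) of Vif-coexpressing HeLa A3G-eYFP cells, scanned by Acumen cytometer, reports blocked A3G degradation. Cells plated at 700/well overnight at 37 deg C before compound addition, then a further overnight compound incubation at 37 deg C.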

O=C(O)CNC(=O)C(CS)Cc1ccccc1 (stereo not drawn)
2.31%: viability change [4]
inactive: Potency [1] | Potency [2] | activation [3] 0.625% | Potency [4] | outcome [5] | Potency [6] | Potency [7] | Potency [8] | Potency [9] | Potency [10] | Potency [11] | Potency [12]

CC(C)Cc1ccc([C@H](C)C(=O)O)cc1
6.18%: viability change [4]
inactive: Potency [1] | Potency [2] | activation [3] 0.688% | Potency [4] | outcome [5] | Potency [7] | Potency [8] | Potency [9] | Potency [10] | Potency [13] | Potency [11] | Potency [12]

N#C/C(=C\c1ccc(O)c(O)c1)C(=O)c1ccc(O)c(O)c1
-19.7%: viability change [4]
active: Potency [8] 1690 nM | Potency [9] 757 nM
inactive: Potency [1] | Potency [2] | activation [3] -0.562% | Potency [4] | Potency [6] | Potency [13] | Potency [11] | Potency [12]

CNCC[C@H](Oc1ccc(C(F)(F)F)cc1)c1ccccc1
inactive: Potency [1] | Potency [2] | activation [3] 14.1% | Potency [4] | outcome [5] | Potency [6] | Potency [7] | Potency [8] | Potency [9] | Potency [10] | Potency [13] | Potency [14]
1.58%: viability change [4]

NCCSSCCN
inactive: Potency [1] | Potency [2] | activation [3] -0.375% | outcome [5] | Potency [6] | Potency [7] | Potency [8] | Potency [9] | Potency [10] | Potency [13] | Potency [11] | Potency [12]

Fc1ccc(C(OCCCc2cnc[nH]2)c2ccc(F)cc2)cc1
inactive: Potency [1] | Potency [2] | activation [3] -5.06% | Potency [4] | outcome [5] | Potency [6] | Potency [7] | Potency [8] | Potency [9] | Potency [10] | Potency [11]
0.0521%: viability change [4]

O=C(O)CC[C@@H](C(=O)O)N1C(=O)c2ccccc2C1=O
inactive: Potency [1] | Potency [2] | activation [3] 0.125% | outcome [5] | Potency [6] | Potency [7] | Potency [8] | Potency [9] | Potency [10] | Potency [13] | Potency [11] | Potency [12]

CC(C)(C=O)Cc1cc(C(C)(C)C)c(O)c(C(C)(C)C)c1
inactive: Potency [1] | Potency [2] | activation [3] -9.5% | Potency [4] | outcome [5] | Potency [6] | Potency [7] | Potency [8] | Potency [9] | Potency [10] | Potency [13] | Potency [14]
5.81%: viability change [4]

O=Nc1ccc2oc(=O)ccc2c1
1.8%: viability change [4]
inactive: Potency [1] | Potency [2] | activation [3] -0.5% | Potency [4] | outcome [5] | Potency [6] | Potency [8] | Potency [9] | Potency [10]

N#C/C(=C\c1ccc(O)c(O)c1)C(=O)NCc1ccccc1
-19.8%: viability change [4]
inactive: Potency [1] | Potency [2] | activation [3] 1.31% | Potency [4] | outcome [5] | Potency [6] | Potency [7] | Potency [9] | Potency [10] | Potency [12] | Potency [14]

C[C@@H](CN1CCC(Cc2ccccc2)CC1)[C@@H](O)c1ccc(O)cc1
inactive: Potency [1] | Potency [2] | activation [3] 2.75% | outcome [5] | Potency [6] | Potency [7] | Potency [8] | Potency [9] | Potency [10] | Potency [13] | Potency [11] | Potency [12] | Potency [14]

CCCCCCCCCCCCCCCCCCNC(=O)OCC(COP(=O)([O-])OCC[n+]1ccsc1)OC (stereo not drawn)
1.65%: viability change [4]
inactive: Potency [1] | Potency [2] | activation [3] 0.875% | Potency [4] | outcome [5] | Potency [6] | Potency [8] | Potency [9] | Potency [10]

C[N+](C)(CCCCCC[N+](C)(C)CCCN1C(=O)c2cccc3cccc(c23)C1=O)CCCN1C(=O)c2cccc3cccc(c23)C1=O
-2.29%: viability change [4]
inactive: Potency [1] | Potency [2] | activation [3] -0.188% | Potency [4] | outcome [5] | Potency [6] | Potency [7] | Potency [8] | Potency [9] | Potency [10] | Potency [13] | Potency [12]

NC(N)=NC(=O)c1nc(Cl)c(N2CCCCCC2)nc1N
-0.682%: viability change [4]
inactive: Potency [1] | Potency [2] | activation [3] 3.31% | Potency [4] | outcome [5] | Potency [6] | Potency [8] | Potency [9] | Potency [10] | Potency [13] | Potency [12]

CCCCCCCCCCCCCCCC(=O)OC(CC(=O)O)C[N+](C)(C)C (stereo not drawn)
active: Potency [13] 50100 nM
-1.76%: viability change [4]
inactive: Potency [1] | Potency [2] | activation [3] 1.06% | Potency [4] | outcome [5] | Potency [6] | Potency [8] | Potency [9] | Potency [10]

N[C@@H](CC(=O)O)C(=O)O
-0.666%: viability change [4]
inactive: Potency [1] | Potency [2] | activation [3] 1.19% | Potency [4] | outcome [5] | Potency [6] | Potency [7] | Potency [8] | Potency [9] | Potency [10] | Potency [13] | Potency [12] | Potency [14]

COC(=O)c1c(C)[nH]c(C)c1C(=O)c1ccccc1Cc1ccccc1
-8.95%: viability change [4]
inactive: Potency [1] | Potency [2] | activation [3] 7.25% | Potency [4] | outcome [5] | Potency [6] | Potency [7] | Potency [8] | Potency [9] | Potency [10] | Potency [11] | Potency [12] | Potency [14]
